This is part of a sample that, as a whole, favours compounds with a hit. Of some 83,000 tested, about 20% had one in any assay.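 Single-dose data. Exposure time 48 hours. Values below 10 considered active.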 Active and inactive are the calls of the source.
Key:
Experiment in all cases: NCI-60 one-dose screen, 48 h (100 = growth as untreated, 0 = no growth, -100 = all killed)
Conditions in all cases: 10 µM unless noted
[1] = system: SR leukemia
[2] = system: RPMI-8226 leukemia
[3] = system: OVCAR-8 ovarian
[4] = system: OVCAR-5 ovarian
[5] = system: OVCAR-4 ovarian
[6] = system: SK-OV-3 ovarian
[7] = system: IGROV1 ovarian
[8] = system: OVCAR-3 ovarian
[9] = system: HS 578T breast
[10] = system: NCI/ADR-RES ovarian

Measured: growth

O=C(N/N=C\c1ccccc1S(=O)(=O)O)N/N=C/c1ccccc1S(=O)(=O)O
inactive: [1] 90.3% | [2] 94.6% | [3] 100% | [4] 97.1% | [5] 109% | [6] 108% | [7] 109% | [8] 108% | [9] 93.9% | [10] 103%

CCc1n(Cc2ccc3ccccc3n2)cc[n+]1Cc1ccc2ccccc2n1
active: [2] -1.65%
inactive: [1] 30.2% | [3] 27.1% | [4] 43.2% | [5] 14.5% | [6] 33.4% | [7] 30% | [8] 14.2% | [9] 44.8% | [10] 104%

Ic1ccccc1I
inactive: [1] 90.1% | [2] 104% | [3] 96.8% | [4] 98% | [5] 101% | [6] 106% | [7] 99.8% | [8] 110% | [9] 97.1% | [10] 101%

N#C/C(=C\c1ccc([N+](=O)[O-])cc1)n1nnc2cc(F)c(F)cc21
inactive: [3] 11.4% | [4] 21% | [9] 58.4%
active: [1] -0.476% | [2] -22.4% | [5] 9.19% | [7] -10.9% | [8] -40.1% | [10] 9.64%

NC(=O)c1c(NC(=O)c2cccs2)sc2c1CCC(=O)C2
active: [1] 5.54% | [2] -13.6% | [5] -6.38%
inactive: [3] 21.2% | [4] 22.2% | [6] 87.1% | [7] 29.7% | [8] 13% | [9] 35.1% | [10] 59.4%

CCN1CCN(CC(=O)Nc2nc3ccc(NCc4ccc(F)cc4)cc3s2)CC1
inactive: [1] 80.2% | [2] 77.3% | [3] 95.6% | [4] 94.8% | [5] 84% | [7] 103% | [8] 99.4% | [9] 92.9% | [10] 92.2%

C=C1C(=O)O[C@H]2[C@H]1CC/C(Cn1cc(CCC)nn1)=C\CC[C@@]1(C)O[C@@H]21
active: [1] 0.0381% | [8] 1.06%
inactive: [2] 26.9% | [3] 23.7% | [4] 68.2% | [5] 40.3% | [7] 41% | [9] 69.1% | [10] 73.1%

O=C(C1CCCCC1)[C@@H]1[C@]2(C(=O)NC3CCCCC32)[C@@H]2CCCN2[C@@]12C(=O)NC1CCC(Cl)CC12 (stereo partly drawn)
active: [1] -68.6% [100 µM] | [2] -33.6% [100 µM] | [3] -64.3% [100 µM] | [4] -89.5% [100 µM] | [5] -79.6% [100 µM] | [6] -94.1% [100 µM] | [7] -70.3% [100 µM] | [8] -91.9% [100 µM] | [9] -43.6% [100 µM] | [10] -68.2% [100 µM]

c1nc2ccc(-c3cc4ccc5[nH]ncc5c4c4c3CCCC4)cc2[nH]1
active: [1] 8.69%
inactive: [2] 58.1% | [3] 78.5% | [4] 69.3% | [5] 88% | [7] 36% | [8] 89.5% | [9] 65.2% | [10] 110%

C[C@H](CCCC(=O)NCC#CCN1CCN(C)CC1)[C@H]1CC[C@H]2[C@@H]3CC[C@@H]4CC(=O)CC[C@]4(C)[C@H]3CC[C@]12C
inactive: [1] 48.3% | [2] 86.7% | [3] 94.6% | [4] 93.3% | [5] 98.4% | [6] 81.6% | [7] 92.2% | [8] 91.5% | [9] 81.8% | [10] 93.5%

Cn1cc(-c2nn3cc(-c4cccs4)nc3s2)c2cc(F)ccc21
inactive: [1] 11.8% | [2] 31.2% | [3] 51.4% | [4] 42.7% | [5] 60.5% | [7] 35.3% | [10] 21.1%
active: [8] 5.2% | [9] 1.66%

C#Cc1cccc(Nc2nc(C)nc3cc(NC(=O)CCl)ccc23)c1
active: [1] -40.4% | [2] -47.5% | [3] -15.4% | [4] -84.7% | [5] -42.2% | [7] -56.7% | [8] -88.2% | [9] -11.6% | [10] -22%

Cn1ccc(=O)nc1
inactive: [1] 68.7% | [2] 101% | [3] 78.7% | [4] 74.5% | [5] 76.1% | [7] 79% | [8] 115% | [9] 132% | [10] 93.4%

Cc1cn(-c2cc(NC(=O)c3cncc(C#Cc4c(N)ncc5ccc(F)cc45)c3)cc(C(F)(F)F)c2)cn1
inactive: [1] 51.4% | [2] 55.1% | [3] 65.2% | [4] 46.2% | [5] 79.6% | [7] 32.9% | [8] 84.5% | [9] 54.6% | [10] 79.1%

CC1=CC(c2ccco2)=C2C(N)=NNC2N1 (stereo not drawn)
inactive: [1] 94.2% | [2] 106% | [3] 97.7% | [4] 87.7% | [5] 92.6% | [7] 86.9% | [8] 104% | [9] 105%

CCOc1ccc(-n2nc(C(=O)NCc3ccccc3OC)nc2-c2cc(OC)c(OC)c(OC)c2)cc1
inactive: [1] 35.9% | [2] 26.9% | [3] 43.7% | [4] 74.2% | [5] 23.4% | [6] 67.1% | [7] 43.7% | [8] 49.4% | [9] 55.1% | [10] 27.8%

CC/C(Cc1ccccc1)=C(\c1ccc(OCCCN(C)C)cc1)c1ccc(OC(=O)NCc2ccccc2)cc1
inactive: [2] 60.4% | [3] 76.1% | [4] 90.6% | [5] 75.7% | [7] 59% | [8] 87.8% | [9] 73.4% | [10] 81.4%
active: [1] -22%

Cn1c2c(c3ccc(Cl)c(Cl)c31)C(C#N)C(C)(C)NC2=O (stereo not drawn)
inactive: [1] 66% | [2] 72.1% | [3] 95.1% | [4] 77.7% | [5] 89.6% | [8] 71.3% | [9] 34.1% | [10] 81.6%
active: [7] -5.28%

COc1cc(NC(=O)c2cncnc2Nc2ccc3c(ccn3Cc3ccccn3)c2)cc(OC)c1
active: [8] 9.55%
inactive: [1] 12.9% | [2] 43.5% | [3] 65.8% | [4] 76.6% | [5] 78.4% | [6] 57.9% | [7] 45.4% | [9] 35.2% | [10] 35%

Nc1nc2c(c3ncccc13)C(c1cccc(Cl)c1)Cc1ncccc1-2 (stereo not drawn)
inactive: [2] 32.4% | [3] 23.8% | [4] 44.7% | [5] 52.4% | [7] 50.5% | [9] 31.1%
active: [1] 8.92% | [8] 0.176%

COc1cc2c(c(OC)c1OC)C(=O)CC(c1cccc(NC(=O)c3ccc(C#N)cc3)c1)O2 (stereo not drawn)
inactive: [1] 41.7% | [2] 30.8% | [3] 40.9% | [4] 101% | [5] 63% | [6] 99.1% | [7] 85.5% | [8] 76.5% | [9] 90.3% | [10] 50.7%

C=C(C)[C@@H]1CCC[C@]2(C(=O)N3CCN(C)CC3)CC[C@]3(C)[C@@H](CC[C@@H]4[C@@]5(C)CC/C(=N\NC(=O)c6ccncc6)C(C)(C)[C@@H]5CC[C@]43C)[C@@H]12
inactive: [2] 78.2% | [3] 96.7% | [4] 80.1% | [5] 91.5% | [7] 82.7% | [8] 95.5% | [9] 103% | [10] 99.3%
active: [1] 7.99%

O=C(N=Nc1c(O)[nH]c2ccccc12)Nc1ccc(F)cc1
inactive: [1] 84.2% | [2] 91% | [3] 96.7% | [4] 90.4% | [5] 103% | [6] 80.5% | [7] 85.2% | [8] 102% | [9] 96.2% | [10] 104%

COc1cc(OC)c(/C=C/C(=O)c2c(O)cc(OC)c(C3CCN(C)CC3)c2OC)c(OC)c1
inactive: [5] 19.3% | [7] 29.1%
active: [1] -22.2% | [2] -45.3% | [3] 1.17% | [4] -29.8% | [6] -79.7% | [8] -51.1% | [9] -46.2% | [10] -19.3%

O=C(Nc1ccccc1N1CCCC1=O)c1oc2ccc(F)cc2c1-c1cnn(-c2ccccc2)c1
inactive: [1] 61.6% [50 µM] | [2] 32.3% [50 µM] | [3] 20.5% [50 µM] | [4] 87.8% [50 µM] | [5] 57.6% [50 µM] | [7] 65.7% [50 µM] | [8] 72.4% [50 µM] | [9] 41.4% [50 µM] | [10] 40.4% [50 µM]

CCN(CC)CCCN1C(=O)c2c(c(C)c3c(oc4ccc(OC)cc43)c2C)C1=O
inactive: [1] 102% | [2] 99.3% | [3] 93.3% | [4] 114% | [5] 117% | [7] 94.6% | [8] 108% | [9] 99.2% | [10] 95.7%

O=C(CC(=O)Nc1cccc(C(=O)O)c1)Nc1cccc(C(=O)O)c1
inactive: [1] 96% | [2] 100% | [3] 107% | [4] 101% | [5] 97.8% | [6] 106% | [7] 109% | [8] 113% | [9] 100% | [10] 106%

Reference: PubChem BioAssay (NCI)
